For part of these data: Entries with a potency or affinity are not part of this list.

For one test, the system named is Staphylococcus aureus. Briefly: Antibacterial activity against Staphylococcus aureus MRSA ATCC 43300 (CO-ADD:GP_020); MIC in CAMBH media using NBS plates, by Resazurin F(560/590). The test is classed as functional. Particulars: Concentration 20 uM, ASSAY_TEST Inhibition of Bacterial Growth, detection method Resazurin, Fluorescence (ex560/em590), MEDIA CAMHB, plate type 384well, CORNING #3640, time 18 hr.

The test system of another test is Acinetobacter baumannii. Briefly: Antibacterial activity against Acinetobacter baumannii ATCC 19606 (CO-ADD:GN_034); MIC in CAMBH media using NBS plates, by Resazurin F(560/590). The test is classed as functional. The conditions noted are these: Concentration 20 uM, ASSAY_TEST Inhibition of Bacterial Growth, detection method Resazurin, Fluorescence (ex560/em590), MEDIA CAMHB, plate type 384well, CORNING #3640, time 18 hr.

The subject of another test is Escherichia coli. Briefly: Antibacterial activity against Escherichia coli ATCC 25922 (CO-ADD:GN_001); MIC in CAMBH media using NBS plates, by Resazurin F(560/590). In kind it is functional. Particulars: Concentration 20 uM, ASSAY_TEST Inhibition of Bacterial Growth, detection method Resazurin, Fluorescence (ex560/em590), MEDIA CAMHB, plate type 384well, CORNING #3640, time 18 hr.

The test system of the next test is Klebsiella pneumoniae. Particulars: Concentration 20 uM; ASSAY_TEST Inhibition of Bacterial Growth; detection method Absorption (OD600); MEDIA CAMHB; plate type 384well; NBS; CORNING #3640; time 18 hr.
For the next test, the system named is Candida albicans. The conditions noted are these: 20 µM.
The test system of a further test is Cryptococcus neoformans. The conditions noted are these: Concentration 20 uM; ASSAY_TEST Inhibition of Fungal Growth; detection method Resazurin; Absorption (OD600-OD570); plate type 384well; NBS; CORNING #3640.

For the compound `COc1ccccc1NC(=O)Nc1cc(C(C)C)ccc1C`, the Inhibition is 13.43% with Staphylococcus aureus; 2.93% in the test with Acinetobacter baumannii; -1.81% in the test with Escherichia coli; -0.93% in the test with Klebsiella pneumoniae; 0.16% in the test on Candida albicans; -4.04% with Cryptococcus neoformans.

As for `O=C(c1ccccc1)c1ccccc1C(=O)c1ccccc1`, the Inhibition was 16.85% in the test on Staphylococcus aureus; 12.71% in the test on Acinetobacter baumannii; 4.94% with Escherichia coli; 16.03% with Klebsiella pneumoniae; 2.49% in the test on Candida albicans; -5.73% in the test with Cryptococcus neoformans.

Turning to `COc1cc2c(O)cc(C(=O)O)c(-c3cc(OC)c(OC)c(OC)c3)c2cc1OC`, the Inhibition is 5.82% with Staphylococcus aureus; -7.99% in the test on Acinetobacter baumannii; 8.13% in the test on Escherichia coli; 8.82% in the test on Klebsiella pneumoniae; -0.33% in the test on Candida albicans; -9.59% in the test on Cryptococcus neoformans.

Turning to `C1=Cc2ccccc2Nc2ccccc21` [IMINOSTILBENE], the Inhibition with Staphylococcus aureus was -1.85%; in the test on Acinetobacter baumannii it was -14.24%; with Escherichia coli, 12.01%; with Klebsiella pneumoniae, 3.59%; in the test with Candida albicans, 3.51%; in the test with Cryptococcus neoformans, -15.72%.

`Nc1n[nH]c(-c2ccccc2)n1`: the Inhibition was 11.8% with Staphylococcus aureus; -13.69% in the test on Acinetobacter baumannii; 16.83% in the test on Escherichia coli; 8.63% with Klebsiella pneumoniae; -1.64% in the test on Candida albicans; -8.71% with Cryptococcus neoformans.

Turning to `O=C(CCl)NC1(C(=O)O)CCCC1`, the Inhibition was -0.81% in the test with Staphylococcus aureus; 16.39% with Acinetobacter baumannii; -6.53% in the test with Escherichia coli; 9.23% in the test with Klebsiella pneumoniae; 6.58% in the test on Candida albicans; -2.6% with Cryptococcus neoformans.

Turning to `CCOC(=O)CC(=O)NC(C)(C)CCCCC(C)(C)NC(=O)CC(=O)OCC`, the Inhibition in the test on Staphylococcus aureus was -5.26%; in the test with Acinetobacter baumannii it was -12.04%; with Escherichia coli, 17.83%; in the test on Klebsiella pneumoniae it was 13.05%; in the test on Candida albicans it was -0.86%; in the test with Cryptococcus neoformans, -4.13%.

With `FC(F)(F)c1nc2nc(Cl)c(Cl)nc2n1CCCN1CCOCC1`, the Inhibition in the test on Staphylococcus aureus was 14.57%; in the test on Acinetobacter baumannii it was 9.11%; in the test with Escherichia coli, -16.14%; with Klebsiella pneumoniae it was 4.93%; in the test with Candida albicans, 5.42%; in the test with Cryptococcus neoformans, 38.81%.

As for `CC(C)(C)c1ccc(NS(=O)(=O)c2ccc(N)cc2)cc1`, the Inhibition in the test with Staphylococcus aureus is 8.8%; with Acinetobacter baumannii, 3.26%; in the test with Escherichia coli, -6.26%; with Klebsiella pneumoniae, 16.84%; in the test on Candida albicans it was 3.64%; in the test with Cryptococcus neoformans, -7.4%.

Turning to `Cc1cccnc1N=C(S)Nc1ncccc1C`, the Inhibition was 10.58% in the test with Staphylococcus aureus; 20.87% in the test on Acinetobacter baumannii; 9.06% in the test with Escherichia coli; 23.76% in the test on Klebsiella pneumoniae; 3.55% with Candida albicans; -10.6% with Cryptococcus neoformans.

`CN(C)S(=O)(=O)Nc1ccccn1`: the Inhibition in the test with Staphylococcus aureus was 6.72%; in the test on Acinetobacter baumannii, 9.21%; in the test with Escherichia coli it was -0.96%; with Klebsiella pneumoniae, 17.6%; in the test with Candida albicans it was 5.95%; with Cryptococcus neoformans it was -3.86%.

As for `Cc1c(NC(=O)Nc2c(Cl)cccc2Cl)c(=O)n(-c2ccccc2)n1C`, the Inhibition with Staphylococcus aureus is 9.25%; in the test on Acinetobacter baumannii, 9.07%; with Escherichia coli it was 6.32%; in the test on Klebsiella pneumoniae, 8.26%; with Candida albicans, -0.35%; with Cryptococcus neoformans, -0.01%.

Turning to `COc1cc(NCc2ccccc2O)c2ncccc2c1`, the Inhibition in the test with Staphylococcus aureus is -0.91%; in the test on Acinetobacter baumannii it was -6.99%; with Escherichia coli, 7.11%; in the test on Klebsiella pneumoniae it was 7.53%; with Candida albicans it was 4.54%; with Cryptococcus neoformans, -12.51%.

In the case of `Nc1cc(O)nc2ncnn12`, the Inhibition in the test on Staphylococcus aureus is 9.25%; in the test on Acinetobacter baumannii it was -2.47%; with Escherichia coli, 7.96%; with Klebsiella pneumoniae it was 6.69%; in the test on Candida albicans, -0.84%; with Cryptococcus neoformans it was -4.53%.

For `Sc1nc2ccccc2n2cccc12`, the Inhibition with Staphylococcus aureus was 2.5%; with Acinetobacter baumannii it was -10.79%; in the test on Escherichia coli, 2.01%; in the test with Klebsiella pneumoniae it was 3.32%; with Candida albicans, 17.9%; with Cryptococcus neoformans, -1.74%.

`CCOc1ccc(Nc2c3ccccc3nc3ccccc23)cc1`: the Inhibition in the test with Staphylococcus aureus was -9%; in the test on Acinetobacter baumannii it was -1.21%; with Escherichia coli, -17.49%; in the test on Klebsiella pneumoniae it was 0.35%; in the test with Candida albicans, -0.79%; in the test with Cryptococcus neoformans, -2.93%.

In the case of `CCC(C)Nc1nc2c(c(=O)n(C)c(=O)n2C)n1C` (stereo not given), the Inhibition is 12.63% with Staphylococcus aureus; 12.04% in the test with Acinetobacter baumannii; -1.91% in the test on Escherichia coli; 12.65% in the test with Klebsiella pneumoniae; 3.5% in the test with Candida albicans; -7.05% in the test with Cryptococcus neoformans.

Consider `CCOc1nsc(OCC)n1`, for which the Inhibition in the test with Staphylococcus aureus is 10.98%; with Acinetobacter baumannii, -19.84%; in the test on Escherichia coli it was 11.82%; with Klebsiella pneumoniae it was -1.83%; in the test on Candida albicans, 5.3%; in the test with Cryptococcus neoformans it was -10.38%.

On to `OC(COc1ccc(Cl)cc1)CN1CCN(c2cccc(Cl)c2)CC1` (stereo not given), for which the Inhibition in the test on Staphylococcus aureus was 15.95%; in the test with Acinetobacter baumannii, -3.41%; in the test with Escherichia coli, 10.45%; in the test with Klebsiella pneumoniae it was 10.9%; with Candida albicans, -0.89%; with Cryptococcus neoformans, -14.11%.

Regarding `Cn1nc(NC(=O)C(F)(F)F)c2ncc(-c3ccc(Cl)cc3)nc21`, the Inhibition is 20.42% in the test with Staphylococcus aureus; 13.75% in the test with Acinetobacter baumannii; 1.31% in the test with Escherichia coli; 13.33% in the test on Klebsiella pneumoniae; 2.95% in the test on Candida albicans; -3.57% with Cryptococcus neoformans.

With `CC(=O)N1C(=O)C2(NCC(C)N2)c2ccccc21` (stereo not given), the Inhibition in the test with Staphylococcus aureus is 7.15%; in the test on Acinetobacter baumannii it was -16.52%; in the test on Escherichia coli, 6.45%; with Klebsiella pneumoniae it was 10.18%; with Candida albicans it was 2.13%; in the test with Cryptococcus neoformans, -1.95%.

As for `Cc1ccc(-c2cssc2=S)cc1`, the Inhibition in the test with Staphylococcus aureus is -26.91%; in the test with Acinetobacter baumannii, -10.22%; with Escherichia coli, -20.59%; in the test on Klebsiella pneumoniae it was 2.16%; with Candida albicans, 13.1%; in the test on Cryptococcus neoformans it was 11.55%.

For the compound `Nc1cc2c3c(cccc3c1)C(=O)N(CCN1CCCC1)C2=O`, the Inhibition in the test on Staphylococcus aureus is 23.19%; with Acinetobacter baumannii, 9.76%; with Escherichia coli it was 2.48%; in the test on Klebsiella pneumoniae it was 19.29%; in the test on Candida albicans, -1.62%; in the test with Cryptococcus neoformans, -3.61%.

As to `Nc1nnc(S)n1-c1ccc(Cl)cc1`, the Inhibition is 10.79% in the test on Staphylococcus aureus; -9.57% in the test with Acinetobacter baumannii; 13.33% in the test on Escherichia coli; -2.18% with Klebsiella pneumoniae; 11.3% in the test with Candida albicans; -11.28% in the test on Cryptococcus neoformans.

Turning to `CCCCCCCCCCC(C(=O)O)C1(C(=O)O)CCC(=O)O1` (stereo not given), the Inhibition in the test with Staphylococcus aureus was 8.92%; with Acinetobacter baumannii, 10.41%; in the test with Escherichia coli, 4.35%; in the test on Klebsiella pneumoniae it was 3.55%; with Candida albicans, 8.22%; with Cryptococcus neoformans it was -9.1%.

The values are drawn from ChEMBL document CHEMBL4296182, “CO-ADD screening of NIH NCI Diversity Set V”.
